Source: PubChem BioAssay (NCI)
The panel holds about 83,000 compounds, 20% with a hit somewhere; the sample as a whole holds those more often.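 The test compound was applied at a single concentration to cells in 96-well plates for 48 hours, and percent growth was recorded.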 Values without a mark were called inactive. The source made the active and inactive calls. How the source made its calls: active means growth percent below 10; inactive means the rest.

System: HL-60(TB) leukemia
Test: NCI-60 one-dose screen, 48 h (100 = growth as untreated, 0 = no growth, -100 = all killed)
Conditions: 10 µM unless noted

Row | SMILES | growth
1 | Cc1ccc2sc3c(NCCCN)nc4ccccc4c3c(=O)c2c1 | -27.1% (active)
2 | O=C(CN1CCOCC1)Nc1ccc2ncnc(Nc3ccc(OCc4cccc(F)c4)c(Cl)c3)c2c1 | 75.2%
3 | CCOC(=O)c1c2ncccc2n2c(=O)n(-c3ccc(Cl)cc3)nnc12 | 80.5%
4 | CCN1C(=O)N(CC)C2C1NN=c1s/c(=C\c3cnc(C)n3C)c(=O)n12 (configuration not stated) | -33.3% (active)
5 | Nc1ccn(Cc2nnc(CCC(=O)c3nc4ccccc4[nH]3)o2)c(=O)n1 | 80.5%
6 | COc1ccc2c(c1)OC13Oc4cc(OC)ccc4C=C1CCCCC3=C2 | 104%
7 | NC(=S)N/N=C/c1cc(-c2cccc(N)c2)ccn1 | -12% (active)
8 | Cc1cn(C2CCCCC2)c(=O)[nH]c1=O | 96.7%
9 | O=C(Nc1cccc(C(F)(F)F)c1)Nc1ccc(OCc2nnc(-c3ccccc3)o2)c(F)c1 | -4.69% (active)
10 | COc1cc(NC(=O)c2cccc(-c3cc(=O)c4c(O)c(OC)c(OC)cc4o3)c2)cc(OC)c1OC | 78%
11 | Cc1c(O)c(=O)ccn1-c1nc2ccccc2s1 | 98.3%
12 | CC1(Cc2ccccc2)CC2=C(C(=O)O1)C(c1ccccc1)NC(=O)N2 (configuration not stated) | -25.1% (active)
13 | N=C(N)c1ccc(-c2ccc(-c3ccccc3)s2)nc1 | 16.6%
14 | CC(C)c1ncc([N+](=O)[O-])n1C | 118%
15 | COC(=O)c1cnc2c(c1)Oc1ccccc1-c1ccnn1-2 | 98.3%
16 | COc1cc(Nc2cn[nH]c2-c2ccc(Cl)cc2)cc(OC)c1OC | 14.6%
17 | Cc1ccc(NC(=O)c2sc3nc4c(cc3c2N)C(=O)CCC4)cc1Cl | 106%
18 | Nc1ccc(Oc2ccccc2)c(Cl)c1 | 119%
19 | COc1cc(/C=C2\CN(S(=O)(=O)c3ccccc3)C/C(=C\c3cc(CN4CCCCC4)c(O)c(OC)c3)C2=O)cc(CN2CCCCC2)c1O | -37.6% (active)
20 | CC[C@@H]1OC(=O)[C@H](C)[C@@H](O[C@H]2C[C@@](C)(OC)[C@@H](O)[C@H](C)O2)[C@H](C)[C@@H](O[C@@H]2O[C@H](C)C[C@H](N(C)C)[C@H]2O)[C@](C)(O)C[C@@H](C)[C@@H]2N[C@@H](COCCOC)O[C@H]([C@H]2C)[C@]1(C)O | 94.2%
21 | c1ccc(-c2c(-c3ccccc3)[n+](Cc3ccc4ccccc4c3)cn2Cc2ccc3ccccc3c2)cc1 | -67.1% (active)
22 | Cc1ccccc1-n1nnc(C(=O)Nc2nc(-c3ccccc3)c(-c3ccccc3)s2)c1C | 89.1% [50 µM]
23 | O=C(CN(C1CCCCC1)C1CCCCC1)Nc1ccc(S(=O)(=O)c2ccc(NC(=O)CN(C3CCCCC3)C3CCCCC3)cc2)cc1 | -39.3% (active)
24 | Nc1cc2nc3ccccc3sc-2cc1=O | 6.95% (active)
25 | O=C1C(=O)c2ccccc2C(O)=C1CCCc1ccc(Oc2ccccc2)cc1 | 44.3%
26 | Clc1ccc(Nc2ccnc(N3CCN(c4ccnc5cc(Cl)ccc45)CC3)n2)cc1 | 72.1%
27 | O=C1NC(=S)S/C1=C\c1cccc([N+](=O)[O-])c1 | 83.8%
